# Measurements as given in article PMC11996681, “Interfacial water confers transcription factors with dinucleotide specificity”.
# Key:
# Experiment in all cases: HT-SELEX; SELEX buffer: 10.4 mM Tris-HCl pH 7.5, 51.4 mM NaCl, 1.4 mM MgCl2, 4% glycerol, 100 uM EGTA, 0.7 mM DTT, 3.7 ug/ml poly-dI-dC, 1.4 uM ZnSO4; room temperature (2); high values mean tight binding
# Details in all cases: protein: recombinant; dsDNA, one strand shown
# [1] = molecular target: BARHL2 DBD ctrl (unmutated, SELEX) (human, UniProt Q9NY43 227-293)
# [2] = molecular target: BARHL2 DBD T278I/T285N (HMX3) (human, UniProt Q9NY43 227-293, T278I;T285N)
# BARHL2 DBD T278V (EMX1) = BARHL2 DBD T278V (EMX1) (human, UniProt Q9NY43 227-293, T278V)
# [3] = molecular target: BARHL2 DBD T278I (NKX1.2) (human, UniProt Q9NY43 227-293, T278I)
# BARHL2 DBD T285M (NANOG) = BARHL2 DBD T285M (NANOG) (human, UniProt Q9NY43 227-293, T285M)
# [4] = molecular target: BARHL2 DBD T278I/T285V (HOXB13) (human, UniProt Q9NY43 227-293, T278I;T285V)
# [5] = molecular target: BARHL2 DBD T278N/T285I (PBX1) (human, UniProt Q9NY43 227-293, T278N;T285I)
# [6] = molecular target: BARHL2 DBD T278V/T285A (ALX4) (human, UniProt Q9NY43 227-293, T278V;T285A)
# [7] = molecular target: BARHL2 DBD T278I/T285M (HOXA3) (human, UniProt Q9NY43 227-293, T278I;T285M)
# [8] = molecular target: BARHL2 DBD T278V/T285M (MEOX2) (human, UniProt Q9NY43 227-293, T278V;T285M)
# [9] = molecular target: BARHL2 DBD T278I/T285A (CDX1) (human, UniProt Q9NY43 227-293, T278I;T285A)
# [10] = molecular target: BARHL2 DBD T278I/T285S (DLX1) (human, UniProt Q9NY43 227-293, T278I;T285S)
# [11] = molecular target: BARHL2 DBD T278N/T285Q (SIX6) (human, UniProt Q9NY43 227-293, T278N;T285Q)
# BARHL2 DBD T285A (LBX1) = BARHL2 DBD T285A (LBX1) (human, UniProt Q9NY43 227-293, T285A)
# [12] = molecular target: BARHL2 DBD T278N/T285R (PKNOX1) (human, UniProt Q9NY43 227-293, T278N;T285R)
# Chain of BARHL2 DBD T278N/T285R (PKNOX1) (Q9NY43 227-293 T278N/T285R): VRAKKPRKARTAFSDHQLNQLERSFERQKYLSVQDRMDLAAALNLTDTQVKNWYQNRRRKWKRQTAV
# Chain of BARHL2 DBD T278N/T285I (PBX1) (Q9NY43 227-293 T278N/T285I): as the sequence (Q9NY43 227-293 T278N/T285R) above, with R59I counted along it
# Chain of BARHL2 DBD T278I/T285M (HOXA3) (Q9NY43 227-293 T278I/T285M): as the sequence (Q9NY43 227-293 T278N/T285R) above, with N52I, R59M counted along it
# Chain of BARHL2 DBD T278I/T285S (DLX1) (Q9NY43 227-293 T278I/T285S): as the sequence (Q9NY43 227-293 T278N/T285R) above, with N52I, R59S counted along it
# Chain of BARHL2 DBD T278V/T285M (MEOX2) (Q9NY43 227-293 T278V/T285M): as the sequence (Q9NY43 227-293 T278N/T285R) above, with N52V, R59M counted along it
# Chain of BARHL2 DBD T278I/T285N (HMX3) (Q9NY43 227-293 T278I/T285N): as the sequence (Q9NY43 227-293 T278N/T285R) above, with N52I, R59N counted along it
# Chain of BARHL2 DBD T285A (LBX1) (Q9NY43 227-293 T285A): as the sequence (Q9NY43 227-293 T278N/T285R) above, with N52T, R59A counted along it
# Chain of BARHL2 DBD ctrl (unmutated, SELEX) (Q9NY43 227-293, stated change not applied): as the sequence (Q9NY43 227-293 T278N/T285R) above, with N52T, R59T counted along it
# Chain of BARHL2 DBD T285M (NANOG) (Q9NY43 227-293 T285M): as the sequence (Q9NY43 227-293 T278N/T285R) above, with N52T, R59M counted along it
# Chain of BARHL2 DBD T278I/T285A (CDX1) (Q9NY43 227-293 T278I/T285A): as the sequence (Q9NY43 227-293 T278N/T285R) above, with N52I, R59A counted along it
# Chain of BARHL2 DBD T278I/T285V (HOXB13) (Q9NY43 227-293 T278I/T285V): as the sequence (Q9NY43 227-293 T278N/T285R) above, with N52I, R59V counted along it
# Chain of BARHL2 DBD T278N/T285Q (SIX6) (Q9NY43 227-293 T278N/T285Q): as the sequence (Q9NY43 227-293 T278N/T285R) above, with R59Q counted along it
# Chain of BARHL2 DBD T278V/T285A (ALX4) (Q9NY43 227-293 T278V/T285A): as the sequence (Q9NY43 227-293 T278N/T285R) above, with N52V, R59A counted along it
# Chain of BARHL2 DBD T278I (NKX1.2) (Q9NY43 227-293 T278I): as the sequence (Q9NY43 227-293 T278N/T285R) above, with N52I, R59T counted along it
# Chain of BARHL2 DBD T278V (EMX1) (Q9NY43 227-293 T278V): as the sequence (Q9NY43 227-293 T278N/T285R) above, with N52V, R59T counted along it
Sequence,binding signal [1],binding signal [2],binding signal (BARHL2 DBD T278V (EMX1)),binding signal [3],binding signal (BARHL2 DBD T285M (NANOG)),binding signal [4],binding signal [5],binding signal [6],binding signal [7],binding signal [8],binding signal [9],binding signal [10],binding signal [11],binding signal (BARHL2 DBD T285A (LBX1)),binding signal [12]
TAATTG,43.5 fold enrichment,17.6 fold enrichment,11.2 fold enrichment,13.1 fold enrichment,6 fold enrichment,13.3 fold enrichment,10.4 fold enrichment,4.9 fold enrichment,11.5 fold enrichment,8.5 fold enrichment,14 fold enrichment,16.2 fold enrichment,5.8 fold enrichment,8 fold enrichment,1.8 fold enrichment
TAAGTG,6.2 fold enrichment,8.6 fold enrichment,5.9 fold enrichment,6.1 fold enrichment,4.4 fold enrichment,4 fold enrichment,2.5 fold enrichment,3.7 fold enrichment,5 fold enrichment,4.4 fold enrichment,6.4 fold enrichment,6.2 fold enrichment,2.6 fold enrichment,6.1 fold enrichment,1.3 fold enrichment
TAAGCG,3 fold enrichment,2.4 fold enrichment,3.2 fold enrichment,2.4 fold enrichment,3.6 fold enrichment,–,1.4 fold enrichment,1.9 fold enrichment,2.4 fold enrichment,2.7 fold enrichment,1.8 fold enrichment,1.9 fold enrichment,1.6 fold enrichment,2.9 fold enrichment,–
TAACCG,2.1 fold enrichment,2 fold enrichment,1.6 fold enrichment,1.5 fold enrichment,2.3 fold enrichment,–,3.7 fold enrichment,1.9 fold enrichment,1.5 fold enrichment,1.5 fold enrichment,1.9 fold enrichment,1.7 fold enrichment,4.1 fold enrichment,3.5 fold enrichment,4.9 fold enrichment
TAAACG,28 fold enrichment,4 fold enrichment,7.8 fold enrichment,6.6 fold enrichment,3.8 fold enrichment,2.4 fold enrichment,2.8 fold enrichment,3.3 fold enrichment,2.5 fold enrichment,3.1 fold enrichment,3.7 fold enrichment,4.7 fold enrichment,2.4 fold enrichment,6.3 fold enrichment,1.6 fold enrichment
TAAATG,12.6 fold enrichment,1.9 fold enrichment,5.9 fold enrichment,5 fold enrichment,3.4 fold enrichment,4.3 fold enrichment,3.3 fold enrichment,2.2 fold enrichment,2.9 fold enrichment,3 fold enrichment,3.2 fold enrichment,4 fold enrichment,2 fold enrichment,4.1 fold enrichment,–
TAATCG,9.7 fold enrichment,12.6 fold enrichment,8 fold enrichment,9.4 fold enrichment,7.6 fold enrichment,5.9 fold enrichment,8.1 fold enrichment,5.1 fold enrichment,11.4 fold enrichment,8.5 fold enrichment,9.9 fold enrichment,10.9 fold enrichment,6.7 fold enrichment,9 fold enrichment,2.6 fold enrichment
TAATGG,7.8 fold enrichment,1.9 fold enrichment,7.6 fold enrichment,8 fold enrichment,6.2 fold enrichment,7.7 fold enrichment,9.1 fold enrichment,3.7 fold enrichment,8.4 fold enrichment,7.6 fold enrichment,6.2 fold enrichment,8.1 fold enrichment,7 fold enrichment,4.7 fold enrichment,–
